This passage reports cell event count results from PubChem BioAssay AID1076 (NMMLSC, 2008).

This assay is described as follows: cytotoxicity in LNCaP prostate cells – cell-based, cell event count, single point, cytotoxicity control for prostate differentiation activator project, confirmation (AID 1076).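 Also: counts scatter-gated live cells after medium removal discards detached dead cells.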 As to conditions: LNCaP cell loss, flow cytometry event count, 4 d, stronger effect = lower value.

Calls of active or inactive are those of the source.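 The calls were made as follows: active = cell event count below 40, meaning activity score above 60 where score is 100 minus count; inactive = the rest.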

Take `Cc1ccc(C)c(N2CCN(C(=O)CCNC(=O)Cn3ccc4ccccc4c3=O)CC2)c1`: the cell event count (at 100 µM) is 76 (inactive) and the cell event count (event count, at 10 µM) was 148.
Consider `COc1ccc(-c2cc3c(=O)n(CC(=O)NC4CCN(Cc5ccccc5)CC4)ncn3n2)cc1`, for which the cell event count by setting is: (at 100 µM) 180 (inactive); (event count, at 10 µM) 257.
For the compound `Cc1cc(=O)n2nc(N3CCCC(C(=O)NCCCN4CCc5ccccc5C4)C3)sc2n1` (centres undefined), the cell event count is, setting by setting: (at 100 µM) 259 (inactive); (event count, at 10 µM) 146.
For the compound `Cc1oc(-c2cccc(Cl)c2)nc1CN1CCC(C(=O)NCc2ccco2)CC1`, the cell event count is 100 (inactive) (at 100 µM) and 189 (event count, at 10 µM).
For the compound `O=C(CCn1c(=O)[nH]c2ccccc2c1=O)NCCCN1CCN(c2cccc(Cl)c2)CC1`, the cell event count by setting is: (at 100 µM) 14 (inactive); (event count, at 10 µM) 354.
As for `Cn1c(=O)cc(OCC(=O)NCCCN2CCN(c3cccc(Cl)c3)CC2)c2ccccc21`, the cell event count reads like this: (at 100 µM) 10 (inactive); (event count, at 10 µM) 280.
For `Cc1ccccc1-c1nc(CN2CCCC(C(=O)NCCCN3CCOCC3)C2)c(C)o1` (centres undefined), the cell event count is 145 (inactive) (at 100 µM) and 175 (event count, at 10 µM).
In the same order, the values of `COc1ccc(Cc2noc(-c3ccc(C)cc3)n2)cc1` are 70 (inactive) and 152.
In the same order, the values of `Cn1c(=O)[nH]c(=O)c2c1nc(Br)n2CCCSc1nc2ccccc2o1` are 8 (inactive) and 96.
With `CN(CC(=O)Nc1ccc2c(c1)OCCO2)S(=O)(=O)c1cccc2cccnc12`, the cell event count (at 100 µM) is 95 (inactive) and the cell event count (event count, at 10 µM) stood at 156.
For `COc1ccc(-c2cc(C(F)(F)F)nc(N3CCN(c4ccc(F)cc4)CC3)n2)cc1OC`, the cell event count was 184 (inactive) (at 100 µM) and 96 (event count, at 10 µM).
In the case of `O=C(CSc1nc2c(c(=O)n1-c1ccc(F)cc1)SCC2)NCC1CCCO1` (centres undefined), the cell event count is, setting by setting: (at 100 µM) 207 (inactive); (event count, at 10 µM) 132.
For `O=C(CCn1c(=O)oc2ccccc21)NCCCN1CCN(c2ccc(F)cc2)CC1` the same measures were 213 (inactive) and 127.
For `COc1ccc(OC)c(N=Cc2c(O)[nH]c3ccccc23)c1` the same measures were 207 (inactive) and 112.
Regarding `COc1ccc(N2CCN(CCCNC(=O)CC3Oc4ccc(C)cc4NC3=O)CC2)cc1` (centres undefined), the cell event count reads like this: (at 100 µM) 290 (inactive); (event count, at 10 µM) 140.
`Oc1ccccc1CNc1nc2ccccc2n1CCN1CCCCC1`: the cell event count (at 100 µM) was 44 (inactive) and the cell event count (event count, at 10 µM) came out at 176.
Consider `CCN(CCNC(=O)C1CCCN(Cc2nc(-c3ccc(OC)cc3)oc2C)C1)c1ccccc1` (centres undefined), for which the cell event count is 18 (inactive) (at 100 µM) and 146 (event count, at 10 µM).
Take `COc1ccc(CN2C(=O)C(O)(CC(=O)c3c(C)n[nH]c3C)c3ccccc32)cc1OC` (centres undefined): the cell event count is 284 (inactive) (at 100 µM) and 248 (event count, at 10 µM).
`Cc1ccccc1-c1nc(CN2CCCC(C(=O)NCc3cccnc3)C2)c(C)o1` (centres undefined): the cell event count by setting is: (at 100 µM) 124 (inactive); (event count, at 10 µM) 135.
For `COc1ccc(CCNC(=O)C2CCN(Cc3nc(-c4ccccc4C)oc3C)CC2)cc1OC` the same measures were 1 (inactive) and 188.
In the same order, the values of `CCCS(=O)(=O)N1CCCC(C(=O)NCCCN2CCN(c3cccc(Cl)c3)CC2)C1` (centres undefined) are 53 (inactive) and 114.
`COc1ccc(C)cc1NC(=O)CCC(=O)Nc1ccc2nc(N3CCN(C)CC3)cc(C)c2c1`: the cell event count is, setting by setting: (at 100 µM) 19 (inactive); (event count, at 10 µM) 369.
In the same order, the values of `Cc1ccccc1-c1nc(CN2CCC(C(=O)O)CC2)c(C)o1` are 217 (inactive) and 207.
For `CCc1ccc(-c2nc(CN3CCC(C(=O)NCc4ccccc4OC)CC3)c(C)o2)cc1`, the cell event count is 49 (inactive) (at 100 µM) and 190 (event count, at 10 µM).
For the compound `COc1ccc(Cc2n[nH]c(=O)c3ccccc23)cc1OC`, the cell event count is, setting by setting: (at 100 µM) 207 (inactive); (event count, at 10 µM) 111.
Regarding `Cc1ccccc1-c1nc(CN2CCC(C(=O)N3CCC(C(N)=O)CC3)CC2)c(C)o1`, the cell event count is 150 (inactive) (at 100 µM) and 83.5 (event count, at 10 µM).
For `COc1ccc(CCn2c(=N)c(C(=O)NCc3ccco3)cc3c(=O)n4ccccc4nc32)cc1`, the cell event count reads like this: (at 100 µM) 32 (inactive); (event count, at 10 µM) 225.
Consider `COc1ccc(-n2nnnc2SCC(=O)c2ccc(O)c(O)c2)cc1`, for which the cell event count (at 100 µM) was 9 (inactive) and the cell event count (event count, at 10 µM) was 205.
With `O=C(COc1ccc(S(=O)(=O)N2CCCC2)cc1Cl)NC1CC1`, the cell event count reads like this: (at 100 µM) 355 (inactive); (event count, at 10 µM) 328.
As to `CCn1c(=S)ccc2ccc(OC)cc21`, the cell event count (at 100 µM) was 139 (inactive) and the cell event count (event count, at 10 µM) was found to be 118.
For the compound `COc1ccc(-c2ccc(-c3noc(-c4ccccc4)n3)c(OC)n2)cc1`, the cell event count runs as follows: (at 100 µM) 30 (active); (event count, at 10 µM) 32.
On to `CCOC(=O)C1CCCN(C(=O)Cn2cccc2C(=O)c2ccccc2)C1` (centres undefined), for which the cell event count runs as follows: (at 100 µM) 201 (inactive); (event count, at 10 µM) 166.
In the same order, the values of `COC(=O)CN1CCN(C(=O)c2ccc(F)cc2)c2ccccc2C1` are 112 (inactive) and 157.
Take `COC(=O)c1ccc2c(=O)n(Cc3ccco3)c(SCC(=O)Nc3ccc(C)c(Cl)c3)nc2c1`: the cell event count runs as follows: (at 100 µM) 138 (inactive); (event count, at 10 µM) 146.
With `O=C(NCc1ccc(Cl)cc1)c1noc2c1CCCC2`, the cell event count (at 100 µM) was 311 (inactive) and the cell event count (event count, at 10 µM) was 380.
As to `CCn1c(SCC(=O)Nc2ccccc2F)nc2c(c1=O)SC(C)C2` (centres undefined), the cell event count reads like this: (at 100 µM) 75 (inactive); (event count, at 10 µM) 70.5.
For `Cc1cc(=O)c2ccccc2[nH]1` the same measures were 143 (inactive) and 91.
